Bioassay records as filed in PubChem.
Rows were chosen to be rich in hits. Some 0.35% of all compounds tested hit in one or more screens of this group.
B2AR arrestin: beta2AR (human) beta-arrestin recruitment activity. beta-arrestin recruitment to beta2AR, cell-based reporter. AID 492947. P07550. Potency, µM (top dose mostly 46.1 µM), without a hit: at the highest dose activation, hits mostly activators. 330,000 compounds, 0.02% hits;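 further: 0% = DMSO controls and full agonism = EC100 isoproterenol or metaproterenol; nearly all actives have a fitted effect of over 65% in size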
Anesthetic bind: binds horse apoferritin like a general anesthetic; apoferritin/1-aminoanthracene competitive binding, fluorescence; Potency, µM (top dose mostly 77.5 µM), for the others: top-dose activity change, negative = displacement, most hits filed as inhibitors; 350,000 compounds, 0.074% hits; AID 485281; further: nearly all actives have a fitted effect of over 20% in size
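Horse-spleen apoferritin (10 uM) in 50% saturated 1-aminoanthracene in PBS was incubated 10 min at room temperature with compound. Fluorescence (ex 380, em 535 nm) was normalized to free and bound 1-AMA, with concentration-response fitted by a four-parameter Hill equation.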
Chronic BCR inh: inhibitors of chronic active B-cell receptor signaling. ABC-DLBCL IkBa-CBG/CBR reporter, luminescence ratio, 4 h. Potency, µM (doses to about 46.1 µM), for inactives: at the top dose activity change, negative = inhibition, usual class: inhibitors. 340,000 compounds, 0.05% hits. AID 493014; active means well fitted inhibition curve with a large enough effect in the signal ratio, with a control signal flat, not every such curve was filed as active; inconclusive means small, poorly fitted or top-dose-only effect, or effect the other way, or a change in a side signal; the % refers to the signal ratio;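 further: plate controls were basal doxycycline-induced cells for no effect and cells given 10 µM MG132 for full effect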
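TMD8 human ABC-DLBCL cells with doxycycline-inducible IκBα–green luciferase fusion and unfused red luciferase, in 0.5% FBS medium; compounds up to 46 uM, 4 h at 37C. Green/red luminescence ratio, filter-overlap corrected, fitted to concentration-response curves.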
MBNL1 CUG block: blocks human MBNL1 binding to CUG repeat RNA | Q9NR56 | TR-FRET MBNL1-His/biotin-(CUG)12 binding, 665/545 ratio | Potency, µM (titrated, usually from 57.5 µM), inactives show at the top dose activity change, negative = inhibition, usual class: inhibitors | 280,000 compounds, 0.036% hits; active means well fitted inhibition curve with a large enough effect in the signal ratio, with a control signal flat, not every such curve was filed as active; inconclusive means small, poorly fitted or top-dose-only effect, or effect the other way, or a change in a side signal; inactive means no such curve, though single readings can be large or run the other way; the % refers to the signal ratio
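His-tagged MBNL1 binding to biotinylated (CUG)12 RNA was measured by TR-FRET using terbium anti-His antibody (0.055 ng/ul final) and streptavidin-XL665 (5 nM final). Compounds were titrated 92 nM to 58 uM; 60 min at room temperature.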
GLS inh: glutaminase GLS (human) inhibition. GLS enzymatic activity, qHTS titration. Potency, µM (titrated, usually from 45.5 µM), without a hit: at the top dose activity change, negative = inhibition, most hits filed as inhibitors. 410,000 compounds, 0.21% hits. AID 624170
Target sequence (O94925 whole entry, looked up): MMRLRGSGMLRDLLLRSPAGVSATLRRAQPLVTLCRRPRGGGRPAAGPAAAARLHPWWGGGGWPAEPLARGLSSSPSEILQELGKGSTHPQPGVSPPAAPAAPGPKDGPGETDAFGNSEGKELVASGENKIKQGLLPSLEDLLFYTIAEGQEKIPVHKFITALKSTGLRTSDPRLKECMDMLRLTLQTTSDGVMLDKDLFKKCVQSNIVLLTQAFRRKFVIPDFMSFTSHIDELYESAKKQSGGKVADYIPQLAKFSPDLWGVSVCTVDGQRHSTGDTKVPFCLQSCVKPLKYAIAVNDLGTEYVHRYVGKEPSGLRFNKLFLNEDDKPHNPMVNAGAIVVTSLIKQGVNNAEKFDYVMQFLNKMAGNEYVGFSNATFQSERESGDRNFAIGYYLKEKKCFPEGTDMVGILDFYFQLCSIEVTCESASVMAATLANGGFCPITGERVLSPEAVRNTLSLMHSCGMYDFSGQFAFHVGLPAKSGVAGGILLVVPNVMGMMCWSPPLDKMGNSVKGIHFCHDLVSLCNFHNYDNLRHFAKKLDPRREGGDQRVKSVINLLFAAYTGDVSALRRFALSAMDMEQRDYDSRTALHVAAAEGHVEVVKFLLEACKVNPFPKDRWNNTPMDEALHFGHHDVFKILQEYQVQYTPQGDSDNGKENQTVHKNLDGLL
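Glutamate formation by hKGA was monitored fluorometrically using coupled glutamate oxidase, HRP and Amplex Red. Substrate was added as 1 mM L-glutamine solution; incubation was 30 min at RT after an initial read.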
* = called active by the depositor; u = inconclusive; x = no result shown; [ ] = remark or other dose. Unless noted, the call rests on the fitted dose curve; in most records, active means well fitted curve in the direction sought with a large enough effect; inconclusive means small, poorly fitted or top-dose-only effect, or another doubt; inactive means no such curve, though single readings can be large; an effect the other way counts as inactive or inconclusive. Unless noted, on the % scale 0 is the no-effect control and ±100 the full control effect; potency means the concentration at half of the fitted maximal effect.

SMILES | B2AR arrestin | Anesthetic bind | Chronic BCR inh | MBNL1 CUG block | GLS inh
CC1=NN(c2ccc(S(=O)(=O)O)cc2C)C(=O)C1 | -0.3% | -3.0% | 5.5% | 5.7% | 0.0%
CCOc1ccc(NS(=O)(=O)c2ccc3c(c2)NC(=O)CCS3)cc1 | x | -16.1% | -18.2% | x | 1.1%
CC(C)C[C@@H](/C=C/S(C)(=O)=O)NC(=O)[C@H](CC(C)C)NC(=O)[C@H](CC(C)C)NC(=O)OCc1ccccc1 | x | -11.6% | x | x | x
COc1ccc(-c2nn3c(C4CCCCC4)nnc3s2)cc1OC | -0.1% | -14.8% | 14.1µM* | -4.3% | -17.7%
CCC(Oc1ccccc1)C(=O)NC1C(=O)N2C1SC(C)(C)C2C(=O)O (stereo unspecified) | -0.3% | -2.0% | -0.1% | -7.7% | 25.1µM*
COc1ccc(C=O)cc1OS(=O)(=O)c1ccc(NC(C)=O)cc1 | 0.0% | -17.7% | 18.4µM* | x | 4.6%
CC(=O)c1ccc(NC(=O)c2ccc3nc(-c4ccco4)c(-c4ccco4)nc3c2)cc1 | 0.1% | -17.5% | u | u | 14.1µM*
COc1ccc([C@H](C)NC[C@H](O)c2ccc(O)c(NC=O)c2)cc1 | 17.8µM* | -11.9% | -1.5% | -5.5% | 29.6%
c1coc(-c2nc(-c3ccco3)c(-c3ccco3)nc2-c2ccco2)c1 | 0.4% | -13.8% | 0.8% | 15.0% | 12.6µM*
COc1cc2c(cc1OC)C(SC)=NC(C)(C)C2 | 0.1% | 43.2% | 16.4µM* | u | -16.8%
Cc1cc(NS(=O)(=O)c2ccc(NC(=O)COc3ccc(Br)cc3C)cc2)no1 | x | 0.2% | x | x | 14.9%
C=CCc1ccc(OCCOc2ccc(/C=N/n3cnnc3)cc2OCC)c(OC)c1 | 0.1% | u | 23.1µM* | 9.3% | -4.0%
CCNC(=O)NCCCOc1cccc(CN2CCCCC2)c1 | x | x | x | x | 1.8%
COc1cc(/C=N/n2c(-c3ccccc3)n[nH]c2=S)cc(OC)c1O | 0.3% | 5.6% | 11.0% | -7.5% | 4.47µM*
C[n+]1c(-c2ccccc2)cc2c(=Cc3ccccc3)c3ccccc3n21 | x | x | x | x | -24.8%
ClN=C1C=CC=CC1=NCl | x | x | x | x | 10µM*
CC(=O)NCCNc1ncnc2ccc(-c3ccc(C(=O)N(C)C)cc3)cc12 | x | -16.2% | x | x | x
COc1ccc(OCc2nnc3n2N=C(c2ccc(OC)cc2)CS3)cc1 | 6.4% | 8.91µM* | u | 11.9% | -0.5%
CCOC(=O)c1ccc(N2C(=O)c3n[nH]c(-c4ccco4)c3C2c2ccc(OC)cc2OC)cc1 (stereo unspecified) | x | -19.7% | x | x | -2.2%
COc1ccc(C2Nc3ccccc3NC3=C2C(=O)CC(C)(C)C3)cc1O (stereo unspecified) | -0.2% | 4.1% | 1.4% | 16.3% | 12.6µM*
COC(=O)c1ccc(N)cc1O | -0.1% | -13.6% | -1.5% | -3.8% | 6.1%
Cc1cccc(NC(=S)NC(=O)C2CC2)c1 | u | 22.4µM* | u | -4.3% | x
O=C(Nc1ccc2c(c1)CCCN2C(=O)c1cccs1)c1cccc(C(F)(F)F)c1 | x | -20.7% | x | x | 5.7%
COc1ccc(C2C3=C(CC(C)(C)CC3=O)Nc3c2c(=O)n(C)c(=O)n3C)cc1OC (stereo unspecified) | -0.2% | -3.7% | -20.5% | x | 12.6µM*
O=C(CC1(O)C(=O)N(Cc2ccc3c(c2)OCO3)c2ccccc21)c1ccccc1 (stereo unspecified) | 0.0% | u | -7.3% | -15.1% | 10.9%
SMILES | B2AR arrestin | Anesthetic bind | Chronic BCR inh | MBNL1 CUG block | GLS inh
O=C(Nc1ccc(Nc2ccccc2)cc1)c1ccc(Cl)c([N+](=O)[O-])c1 | -0.7% | u | u | 9.8% | 0.5%
COc1cccc(C2=NS(=O)(=O)N(C)C(C(=O)Nc3cccc(O)c3)=C2)c1 | x | u | x | x | 12.5%
N#C/C(=N\Nc1ccc(Cl)cc1)C(N)=S | -0.9% | -4.5% | u | u | 18.2%
O=C(COC(=O)c1ccccc1O)NC12CC3CC(CC(C3)C1)C2 | -1.1% | x | 0.2% | x | 4.7%
COc1ccc(CCNC[C@H](O)COc2cccc(C)c2)cc1OC | x | x | x | x | -0.3%
Clc1ccccc1Cn1cccc1C1=NC(Cc2ccccc2)CO1 (stereo unspecified) | x | -8.9% | x | x | -2.4%
c1ccc2c(c1)Nc1ccncc1S2 | -0.3% | 2.8% | u | u | 10µM*
O=C1OCc2cc(NS(=O)(=O)c3cccs3)ccc21 | 0.0% | -3.4% | -2.2% | 8.4% | -4.6%
CNc1nc2c(N)ncnc2n1[C@@H]1O[C@@H]2COP(=O)(O)O[C@H]2[C@H]1O | x | -6.7% | x | x | x
Cc1cc(C)c(OCC(=O)N(Cc2cccc(F)c2)Cc2ccco2)c(C)c1 | x | 109.4% | x | x | 1.3%
COc1cc(/C=N/NC(=S)Nc2cccc(S(=O)(=O)N(C)C)c2)ccc1O | -0.4% | 3.7% | u | 3.0% | 10µM*
COc1cc(=O)n(C)c2c(OC[C@@H](O)C(C)(C)O)cccc12 | x | 1.6%[29.3 µM] | x | x | x
Nc1ccc(O)cc1C(=O)OCC(=O)C12CC3CC(CC(C3)C1)C2 | -0.5% | 31.6µM* | u | 3.5% | 15.0%
CCCc1nnc2n1N=C(c1ccc(OC)c(OC)c1)CS2 | -0.2% | -12.4% | 13µM* | u | -3.0%
Cc1ccc(-c2nnc(Nc3ccc(O)cc3)c3ccccc23)cc1S(=O)(=O)NCC1CCCO1 (stereo unspecified) | x | -10.4% | x | x | 30.2%
COc1cccc(-c2coc3cc4oc(=O)c(CCC(=O)O)c(C)c4cc23)c1 | -0.4% | -13.6% | u | -6.7% | 12.6µM*
CCc1ccc(NC(=O)C(C)OC(=O)/C=C/c2ccc(O)c(OC)c2)cc1 (stereo unspecified) | -0.5% | x | 20.6µM* | x | u
CC(C)C1Cc2c(sc3ncnc(NN)c23)CO1 (stereo unspecified) | 0.4% | -16.0% | -1.1% | 8.3% | 11.2µM*
CNC(=S)N/N=C1\C(=O)c2cccc3cccc1c23 | 3.55µM* | -11.1% | u | u | 18.1%
Cc1cc(C(=O)N2CCCCCC2)cs1 | -0.1% | -20.5% | u | 3.2% | 5.8%
Cn1c2cc(Br)sc2c2cnn(Cc3ccc(F)cc3)c(=O)c21 | -0.2% | x | 5.3% | x | x
CC1=CC(C)(C)NC(=S)N1c1cccc2cc(S(=O)(=O)O)ccc12 | -1.0% | 0.9% | -1.2% | 15.6% | 11.2µM*
